This is an account of results in PubChem BioAssay (EPA / NIEHS).

Structures are written as SMILES. The source made the active and inactive calls. Rule for the calls: active = hit-call score of the fitted dose curve at least 0.9, where 1 is the maximum; inactive = score below 0.9.

A short description of the experiment: APR_HepG2_CellCycleArrest_24hr: Apredica 24-hour HepG2 Assay for Cell Cycle Arrest (AID 2282905).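 Note: cell cycle arrest scored as ratio of 2N to 4N nuclear DNA content.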 The following applies: imaging, actives raise or lower the signal. The method, then: APR_HepG2_24hr is a cell-based, multiplexed-readout assay that uses HepG2, a human liver cell line, with measurements taken at 24 hours after chemical dosing in a 384-well plate.APR_HepG2_CellCycleArrest_24hr is one of 10 assay component(s) measured or calculated from the APR_HepG2_24hr assay. It is designed to make measurements of cell phenotype, a form of morphology reporter, as detected with fluorescence intensity signals by HCS Fluorescent Imaging technology.Data from the assay component APR_HepG2_CellCycleArrest_24hr was analyzed into 1 assay endpoint. This assay endpoint, APR_HepG2_CellCycleArrest_24hr, was analyzed with bidirectional fitting relative to DMSO as the negative control and baseline of activity. Using a type of morphology reporter, measures of all nuclear dna for gain or loss-of-signal activity can be used to understand the signaling at the pathway-level as they relate to the gene . Furthermore, this assay endpoint can be referred to as a primary readout, because this assay has produced multiple assay endpoints where this one serves a signaling function. To generalize the intended target to other relatable targets, this assay endpoint is annotated to the cell cycle intended target family, where the subfamily is arrest.
Cells were treated with dimethyl sulfoxide (DMSO) as a solvent control at a final concentration of 0.5% v/v or with compounds in DMSO with a resulting final DMSO concentration of 0.5% v/v. Compound treatment was done at concentrations of 0.39, 0.78, 1.56, 3.12, 6.24, 12.5, 25, 50, 100, and 200 uM in duplicate on each plate. Cells were treated with compounds for 1, 24, or 72 hr. Carbonyl […] m-chloro-phenylhydrazone (CCCP) and taxol were used as positive controls for mitochondrial function and cytoskeletal stability, respectively; DMSO served as the negative control for this experiment. Cells were fixed by the direct addition of 50 uL formaldehyde in Hank's Balanced Salt Solution (HBSS) to a final concentration of 3.7%. After incubation in the fixation medium for 30 min at room temperature (293-298 K), cells were rinsed twice with HBSS and treated with cell permeabilization buffer (16 uL of 0.5% Triton X-100) for 10 min at room temperature (293-298 K) before labeling. For mitochondrial membrane potential and mitochondrial measurements, pre-fixed cells were incubated with 50 uL of MitoTracker Red CMXRos (Invitrogen) at a concentration of 250 nM for 30 min before fixation. In the remaining cases, post-fixed cells were labeled by incubation with a multiplexed mixture of primary antibodies in HBSS for 60 min at room temperature (293-298 K) to detect immunoreactivity of c-Jun (1:500), phospho-histone H3 (1:100), phospho-histone H2A.x (1:200), p53 (1:400), alpha-tubulin (1:200) and Hoechst 33342 (2 ug/mL). Cells were labeled for multiplexed imaging on two separate plates: a) Hoechst 33342, MitoTracker Red, phospho-histone H3, and alpha-tubulin, and b) Hoechst 33342, phospho-histone H2A.x, and c-Jun. A final rinse with HBSS (50 uL) was performed before analysis. The primary and secondary antibodies for the proteins were phospho-histone H3 (rabbit anti-phospho-histone H3 and FITC-donkey anti-rabbit IgG), phospho-histone H2A.x (mouse anti-phospho-histone H2A.x and FITC-donkey anti-mouse IgG), c-Jun (rabbit anti-phospho-c-Jun and Cy3-donkey anti-rabbit IgG), p53 (sheep anti-p53 and Cy5-donkey anti-sheep IgG), alpha-tubulin (mouse anti-alpha-tubulin and Cy5-donkey anti-mouse IgG). These antibodies are available as the CellCiphr HepG2 assay kit (Millipore).Digital images of each well were captured using a Cellomics ArrayScan VTI (Thermo Scientific Cellomics) (0.8 NA objective, 0.63x optical coupler, and XF-93 filter set) at 20x magnification. The images were acquired using the autofocus feature of the ArrayScan instrument, which entails the following steps. First, the camera focuses on channel 1 (Hoechst 33342), where nuclei are identified. Second, a Z offset of 1 um is used for capturing mitochondria (MitoTracker Red). […]
Take `CN(C)C(=O)Nc1ccc(Cl)cc1`: the outcome was inactive.
The same measure, in the same setting: the entry for `Nc1cc(Cl)cc(C(=O)O)c1Cl` is “inactive”.
`CO[C@@H]1[C@H](OC(=O)NC(=O)CCl)CC[C@]2(CO2)[C@H]1[C@@]1(C)O[C@@H]1CC=C(C)C`: the molecule was classed as inactive.
As for `Cc1ccc([N+](=O)[O-])cc1`, the call was inactive.
For `O=C(N[C@H](c1ccccc1)[C@@H]1CN2CCC1CC2)c1c(Cl)ccc(C(F)(F)F)c1Cl`, the AC50 (in general, the concentration at which the activity in the assay is half-maximal) is 60.8 µM (active).
Regarding `CCC(C)c1ccc(O)cc1` (stereo not given), the call was inactive.
Same read-out and setting: the entry for `CCCSC(=O)N(CCC)CCC` is “inactive”; for `CCCCCCCCOC(=O)c1ccc(C(=O)OCCCCCCCC)c(C(=O)OCCCCCCCC)c1` it is “inactive”.
As to `CN(C)c1ccccc1`, the outcome was inactive.
As to `CC(C)(O)c1cnn2c(-c3ccc(F)c(-c4c(F)cccc4C#N)c3)cnc2n1`, the outcome was inactive.
Consider `CCOC(=O)[C@]1(c2ccccc2)Oc2ccccc2[C@@H]1N`, for which the call was inactive.
Regarding `c1ccc2c(c1)oc1ccccc12`, the call was inactive.
For `COC(=O)Nc1nc2ccccc2[nH]1`, the AC50 is 15.4 µM (active).
Turning to `Cc1ccc(N)c(N)c1`, the molecule was classed as inactive.
For the molecule `O=C(Nc1ccccc1)c1ccccc1I`, the AC50 was 49.7 µM (active).
Take `CCCCCCCCCCCCCN1CC(C)OC(C)C1` (stereo not given): the call was inactive.
For `C=CCc1ccc2c(c1)OCO2`, the call was inactive.
As to `OCCCBr`, the molecule was called inactive.
Same read-out and setting: to `Clc1ccccc1Cl` belongs “inactive”.
Consider `Clc1ccc(C(c2ccc(Cl)cc2)C(Cl)Cl)cc1`, for which the AC50 is 100 µM (active).
Take `Cn1cc(-c2ccccc2)c(=O)c(-c2cccc(C(F)(F)F)c2)c1`: the AC50 was 57.4 µM (active).
For the molecule `CCCCCOC(=O)c1ccccc1C(=O)OCCCCC`, the molecule was classed as inactive.
As to `COP(=S)(OC)SCN1C(=O)c2ccccc2C1=O`, the molecule was called inactive.
As to `[O-][Cl+]O`, the call was inactive.
For `CCC12COCN1COC2`, the concentration at half-maximal activity (AC50) is 45.1 µM (active).
Take `Cc1ccc(N=C=O)cc1N=C=O`: the result was inactive.
The same measure, in the same setting: to `CS(=O)(=O)NC(=O)c1cc(Oc2ccc(C(F)(F)F)cc2Cl)ccc1[N+](=O)[O-]` belongs “inactive”; to `CCCCOC(=O)c1ccccc1C(=O)OCc1ccccc1`, “inactive”.
Turning to `C[N+](C)(C)CC1CO1` (stereo not given), the AC50 was 81.2 µM (active).
Turning to `N#CC(Br)Br`, the call was inactive.
As for `CN(C)c1ccc(C(=O)c2ccc(N(C)C)cc2)cc1`, the AC50 is 4.79 µM (active).
On the same count and under the same terms, the figure for `Cc1cc(N=Nc2ccccc2C)ccc1N` is 100 µM (active).
With `ClC1=C(Cl)[C@]2(Cl)[C@H]3[C@H]([C@@H]4C=C[C@H]3C4)[C@@]1(Cl)C2(Cl)Cl`, the molecule was classed as inactive.
With `CCC[CH2][Sn]([Cl])([CH2]CCC)[CH2]CCC`, the AC50 was 100 µM (active).
As for `O=C(Oc1ccc(Br)cc1)N1CCN2CCC1CC2`, the outcome was inactive.
Take `Nc1ccc(Oc2ccc(N)cc2)cc1`: the molecule was called inactive.
With `Clc1ccc(C(c2ccc(Cl)cc2)C(Cl)(Cl)Cl)cc1`, the call was inactive.
Take `Cc1ccc(N)cc1`: the outcome was inactive.
In the case of `CC(C)(C)C(O)(CCc1ccc(Cl)cc1)Cn1cncn1` (stereo not given), the outcome was inactive.
For `c1ccc2c(c1)-c1cccc3cccc-2c13`, the molecule was classed as inactive.
